Screens as filed in PubChem.
Most compounds without a hit are left out; they make up all but 4.7% or so of the library.
D1 antagonist – human D1 dopamine receptor antagonism. P21728. HEK293 TREx D1 cells, calcium flux, dopamine EC80; active compounds read low. activity change, negative = inhibition, % at 10 µM. 360,000 compounds, 3.2% hits; in the data active means activity change below about -30%; further: on the % scale 0 is the no-effect control and ±100 the full control effect
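Tetracycline-induced HEK293 Trex D1 cells, force-coupled to calcium, dye-loaded; compounds added and read 180 s, then EC80 dopamine added and calcium flux tracked kinetically another 180 s.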
TRHR ag – TRH receptor (human) agonism | AID 493084 | 360,000 compounds, 0.18% hits | activation, % at 2 µM | TRHR cells, calcium flux fluo-8, FDSS agonist mode | P34981; further: 0% is about no effect
Target sequence (P34981 whole entry, looked up): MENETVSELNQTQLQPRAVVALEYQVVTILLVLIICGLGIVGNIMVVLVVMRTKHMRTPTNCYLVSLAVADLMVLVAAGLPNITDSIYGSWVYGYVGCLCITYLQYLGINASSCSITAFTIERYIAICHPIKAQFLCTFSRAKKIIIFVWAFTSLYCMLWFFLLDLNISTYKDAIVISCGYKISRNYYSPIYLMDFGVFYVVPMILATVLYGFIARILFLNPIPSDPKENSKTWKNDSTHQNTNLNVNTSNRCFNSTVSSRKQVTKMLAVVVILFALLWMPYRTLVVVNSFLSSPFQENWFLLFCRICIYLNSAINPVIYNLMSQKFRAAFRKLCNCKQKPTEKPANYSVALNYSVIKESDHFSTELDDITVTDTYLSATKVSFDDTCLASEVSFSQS
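Steps: seed TRHR cells overnight; add fluo-8 no-wash Ca dye, RT 30 min–1.5 h; record 10 s baseline; pin-transfer compounds; monitor fluorescence 1 cycle/s for the agonist window. Calcium increases flag candidate agonists.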
D1 agonist – activates the human D1 dopamine receptor | P21728 | activation, % at 2 µM | 360,000 compounds, 1% hits | HEK293 T-REx D1 cells, calcium flux, agonist mode | AID 504660; further: 0% is about no effect
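Tetracycline-induced HEK293 TREx D1 cells, force-coupled to calcium signalling, were dye-loaded with a no-wash calcium kit. Compound was pin-added after a 10 s baseline. Fluorescence was read kinetically at 1 cycle/s for 180 s, with calcium rises flagged as agonism.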
D1 PAM – enhances dopamine response at the human D1 receptor; AID 504651; potentiation, % at 10 µM; P21728; 360,000 compounds, 0.036% hits; HEK293 TREx D1 cells, calcium flux, dopamine EC20 potentiation; in the data active means potentiation above about 30%; further: 0% is about no effect
TRHR PAM – allosteric enhancers of human TRH receptor; P34981; TRHR cells, fluo-8 calcium fluorescence, EC20 TRH enhancement; enhancement, % at 2 µM; 360,000 compounds, 0.66% hits; in the data active means enhancement above about 30%; further: 0% is about no effect
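TRHR-expressing cells loaded with fluo-8 calcium dye were read kinetically (ex 480/em 530) during compound addition, then stimulated with an EC20 of TRH (10 nM final). Enhancement of the Gq-mediated intracellular calcium response was scored.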
* marks the source's active call; other numbers are inactive results. Unless noted, no stated cut-off is given here; in the data, active means activation above about 30%; inactive means the rest.

SMILES	D1 antagonist	TRHR ag	D1 agonist	D1 PAM	TRHR PAM
Cc1c(NS(C)(=O)=O)c(=O)n(-c2ccccc2)n1C	-7	0	1	5	17
Cc1cc(C)nc(N/N=C/c2ccc3c(c2)OCCO3)n1	-32*	0	2	-5	-1
CCOc1ccccc1NC(=O)CCc1c(C)nc2c3cccnc3nn2c1C	-13	0	-1	4	-2
O=C(c1cccs1)N1CCN(c2nc3ccccc3s2)CC1	-37*	1	6	-3	-4
COc1ccc(C(CNC(=O)Cc2ccc(Cl)cc2)N2CCOCC2)cc1 (stereo not given)	-8	1	-2	9	-2
CCCNC(=O)c1c(N)n(-c2cccc(OC)c2)c2nc3ccccc3nc12	-14	3	1	-8	-4
CCCCNC(=O)CSc1nnc(-c2ccc(S(=O)(=O)N3CCCC3)cc2)n1C	-68*	1	-2	-7	-2
Cc1ccc(C(=O)NCCc2nnc3ccc(SCC(=O)N4CCCCC4)nn23)cc1	4	0	1	-4	33*
CCOC(=O)C1=C(C)NC(C)=C(C(=O)OCC)C1C(=O)OCC(N)=O	1	0	-3	-6	-1
CCCNC(=O)C1CC(=O)N(c2ccc(OCc3ccc(F)cc3)cc2)C1 (stereo not given)	-36*	2	12	-8	7
N#CCSc1nnc2sc3ccccc3n12	-9	0	3	-2	-3
CCCCC(=O)Nc1ccc(C(=O)OCc2cc(=O)n3nc(C4CC4)sc3n2)cc1	5	-1	15	2	1
COc1ccc(N(Cc2cccs2)C(=O)c2ccccc2C)cc1	-36*	0	4	1	-5
NNC(=O)CNC(c1ccccc1)c1cc(Br)ccc1NC(=O)CCN1CCOCC1 (stereo not given)	0	-1	7	4	36*
COc1ccccc1CNC(=O)c1ccc(C)c(-n2cnc3cccnc32)c1	-16	-1	-1	-1	6
O=C(NC(=S)NNC(=O)[C@H]1C[C@@H]1c1ccccc1)c1ccc(F)cc1	-22	11	91*	-2	-4
CN(C)c1ccc(S(=O)(=O)N2CCCCC2)cc1NC(=O)CN1C(=O)NC2(CCCC2)C1=O	-42*	-1	-1	4	7
CCc1cc2c(=O)oc(-c3ccccc3F)nc2s1	13	1	1	-5	37*
CCOc1ccc(N(C)S(=O)(=O)c2ccc(C)c(C(=O)Nc3nnc(C4CC4)s3)c2)cc1	-19	0	0	-1	5
Cc1oc(-c2ccccc2Cl)nc1CS(=O)CC(=O)NC1CC1 (stereo not given)	-60*	0	0	-4	3
O=C(NNC1=NS(=O)(=O)c2ccccc21)c1ccc([N+](=O)[O-])cc1	-16	0	2	0	30*
Cc1noc(C)c1C(=O)Nc1cccc(S(=O)(=O)N2CCCCC2)c1	-3	0	1	0	-1
Cc1ccc(Nc2sc(C(=O)c3ccccc3)c(N)c2S(=O)(=O)c2ccccc2)cc1Cl	-22	1	17	-2	0
CC(=O)c1ccc(NC(=O)c2cc3c([nH]c2=O)CC(c2ccccc2)CC3=O)cc1 (stereo not given)	2	1	3	-1	-5
Cc1ccc(NC(=O)C2=CC(c3ccc(C)cc3)=NS(=O)(=O)N2C)cc1	-2	0	16	-6	-2
SMILES	D1 antagonist	TRHR ag	D1 agonist	D1 PAM	TRHR PAM
Cc1cc(C(C#N)c2ccc(Cl)cc2)c(Cl)cc1NC(=O)c1cc(I)cc(I)c1O (stereo not given)	-33*	1	13	-7	-7
CC(C)CCCN1CCN=C1N(C)C	-9	1	2	2	6
CN1c2ccc(Cl)cc2-c2nc(SCC(=O)NCc3ccc(F)cc3)ncc2S1(=O)=O	8	0	3	-3	11
COc1ccc(C2OCC3(CO2)SC(=O)NC3=O)cc1 (stereo not given)	-38*	0	3	-14	-2
Cc1ccc(S(=O)(=O)n2ccc3cccnc32)cc1	7	0	-1	-4	-2
CN(CCCC1CCCC1)C(=O)CC1C(=O)NCCN1Cc1cccc(F)c1F (stereo not given)	9	0	0	30*	4
O=C(COC(=O)/C=C/c1ccccc1)NCc1ccccc1Cl	7	-1	1	5	0
COc1ccc(Cl)cc1NC(=O)Cn1c(=O)n(Cc2nc(C)no2)c(=O)c2ccccc21	9	0	1	-1	5
N#Cc1ccc(N/N=C/c2ccccc2)c([N+](=O)[O-])c1	-3	0	1	4	1
Cc1ccc(S(=O)(=O)N(C)C)cc1NC(=S)NC(C)CCCC(C)C (stereo not given)	-12	0	6	-4	-1
CCCCNC(=S)NNC(=O)c1csc(C(C)C)c1	-45*	0	-1	-4	3
CCOC(=O)c1c(C)oc2nc(C)nc(NCCc3ccc(OCC)cc3)c12	-15	-1	9	0	12
COc1ccc(OC)c(Nc2nc(-c3cccs3)cs2)c1	15	0	0	-2	-3
O=S(=O)(c1ccc(F)cc1)N1CCN(c2nc(-c3ccccc3)nc3cc(Cl)ccc23)CC1	-6	0	6	6	-2
CC(=O)c1c(C)[nH]c(C2=NNC(=NC(C)(C)C)SC2)c1C	-33*	1	2	-8	0
COc1cccc2cc(-c3nnc(SCC(=O)Nc4ccc(NC(C)=O)cc4)n3C)oc12	-57*	0	1	-2	-1
Cc1cc(OCc2cc(C(=O)NCC3(C)COC3)no2)cc(C)c1Cl	-41*	0	22	-2	3
COc1cccc(COC(=O)C2CCN(C(=O)c3ccc(F)cc3)CC2)c1OC	-45*	0	19	-11	-6
Cc1cccc(CSCCNC(=O)CN(c2ccccc2)S(=O)(=O)N(C)C)c1	-5	-1	30	-7	-4
CCc1ccc(CN2CCC(n3nccc3NC(=O)C3CCCC3)CC2)cc1	68	0	9	32*	7
CCCNC(=S)Nc1cccc(C(F)(F)F)c1	-12	0	17	-2	-2
COc1ccc(N2CCN(C(=O)CN3CCN(C(c4ccccc4)c4ccccc4)CC3)CC2)cc1	6	-2	0	-11	23
CCOC(=O)N1N=C(c2ccc(OC)cc2)CC1(O)C(F)(F)F (stereo not given)	1	0	2	-7	32*
COc1ccc(C2CC(c3ccc4ccccc4c3)=NN2C(=O)CNC2CCCCC2)cc1 (stereo not given)	17	0	32*	1	5
COc1ccccc1C(=O)NC(CCSC)C(=O)NCCCSc1ccccc1 (stereo not given)	-1	0	92*	0	-8
COC(=O)CN1C(=O)S/C(=C/c2ccc(N3CCCCC3)o2)C1=O	7	56*	57*	6	20
